This note sets out measurements from PubChem BioAssay.

Assay [1] in a line: blood-stage malaria parasite viability loss – strain 3D7, DAPI fluorescence, 100 nL, primary screen (AID 1184).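 Note: parasites grown inside human red blood cells in medium with human serum.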 The conditions noted are these: P. falciparum 3D7 growth, 3 d, higher = more signal.
Assay [2] concerns the target Homeobox protein Hox-A13 (Mus musculus) (UniProt Q62424). As to the kind of experiment: disruptors of Hoxa13 oligonucleotide interaction – biochemical, fluorescence polarization, labeled oligonucleotide, primary screen (AID 1185). As to conditions: Hoxa13:DNA binding, 15 min, higher = more signal, called active from +8 up or from −8 down. (In general: Polarisation of emitted light reports the rotation of a fluorescent probe.)

A short description of assay [3]: blockers of DNA damage checkpoint Chk1 activation – imaging, HeLa, hydroxyurea, phospho-Chk1 antibody, percent positive cells, primary screen (AID 1186). As to conditions: hydroxyurea-induced phospho-Chk1 immunofluorescence imaging, higher = more signal.
Assay [4] in a line: blockers of DNA damage checkpoint Chk1 activation – imaging, HeLa, hydroxyurea, phospho-Chk1 nuclear intensity, primary screen (AID 1187). Note: test concentration not given here. The conditions noted are these: hydroxyurea-induced phospho-Chk1 immunofluorescence imaging, higher = more signal.

Activity calls are given as the source filed them. Unless noted, the rule behind the calls is not given here.

Homeobox protein Hox-A13 (Mus musculus), sequence (Q62424 whole entry, looked up): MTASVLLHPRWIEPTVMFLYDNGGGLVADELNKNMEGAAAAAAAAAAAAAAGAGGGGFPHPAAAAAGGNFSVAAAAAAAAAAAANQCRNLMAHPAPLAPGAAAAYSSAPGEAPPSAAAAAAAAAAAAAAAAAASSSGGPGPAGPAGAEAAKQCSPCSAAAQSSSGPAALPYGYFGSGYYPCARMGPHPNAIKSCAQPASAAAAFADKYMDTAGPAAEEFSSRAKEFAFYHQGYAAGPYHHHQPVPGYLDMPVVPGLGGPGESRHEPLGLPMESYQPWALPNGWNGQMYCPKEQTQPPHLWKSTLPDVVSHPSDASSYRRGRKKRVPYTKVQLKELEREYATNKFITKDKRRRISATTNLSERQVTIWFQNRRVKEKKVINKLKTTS

In the case of `Cc1ccc(S[C@]2(C(=O)NC3CC3)CC(=O)N(Cc3ccccc3C(F)(F)F)[C@@H]2c2ccc(CO)cc2I)cc1`, the z-score in assay [1] is -0.215; in assay [2], -1 (inactive); in assay [3] it was 0.104 (inactive); in assay [4], 0.576 (inactive).

Take `C=CC[C@@]1(C(=O)NCc2ccccc2)N=C(c2ccc(OCCCO)cc2)O[C@@H]1c1ccccc1`: the z-score in assay [1] is -2.24; in assay [2], -6.13 (inactive); in assay [3], -0.762 (inactive); in assay [4], -0.974 (inactive).

In the case of `CC(C)C(=C=CC[C@@H](O)c1ccc(CO)o1)CCO`, the z-score in assay [1] was -0.0113; in assay [2], -3.45 (inactive); in assay [3], -0.969 (inactive); in assay [4] it was -0.763 (inactive).

On to `COCCCNC(=O)[C@@]1(Cc2ccccc2CN=[N+]=[N-])COC(c2ccc(OCCCO)cc2)=N1`, for which the z-score in assay [1] was -2.1; in assay [2], -4.83 (inactive); in assay [3], -0.742 (inactive); in assay [4] it was -0.73 (inactive).

Take `COCCOC(=O)N1C(=O)[C@@]2(c3ccccc31)[C@H](C(=O)Nc1nc3ccccc3s1)[C@H]1C(=O)O[C@H](c3ccccc3)[C@H](c3ccccc3)N1[C@@H]2c1ccc(O)cc1`: the z-score was 0.112 in assay [1], 0.895 (inactive) in assay [2], -0.2 (inactive) in assay [3] and 0.3 (inactive) in assay [4].

As for `C=CCOC(=O)[C@H]1[C@@H]2C(=O)O[C@@H](c3ccccc3)[C@@H](c3ccccc3)N2[C@@H](c2ccc(OCCOC(=O)[C@H]3C[C@H]4C(=O)N5CCC[C@H]5C(=O)N4[C@H]3c3cccc(OCCO)c3)cc2)[C@]12C(=O)Nc1ccccc12`, the z-score in assay [1] was -1.9; in assay [2], 1.42 (inactive); in assay [3], 0.217 (inactive); in assay [4] it was 0.5 (inactive).

Turning to `Cc1ccc(S[C@]2(C(=O)NCC(C)C)CC(=O)N(C(C)C)[C@@H]2c2ccc(CO)cc2)cc1`, the z-score in assay [1] is -1.79; in assay [2] it was 1.8 (inactive); in assay [3], -0.273 (inactive); in assay [4] it was -0.0385 (inactive).

Turning to `CCCCC(=C=CC[C@H](O)c1cccc(OCCO)c1)CCO`, the z-score is -1.01 in assay [1], -2.75 (inactive) in assay [2], -0.0801 (inactive) in assay [3] and -0.401 (inactive) in assay [4].

Consider `CC(C)C[C@@H]1NC(=O)[C@@]23C(=O)N[C@@H](Cc4ccccc4)C2[C@H](C)[C@@]2(C)O[C@H]2C3/C=C/C/C=C\CNC(=O)[C@H](Cc2ccccc2)NC1=O` (stereo partly drawn), for which the z-score is -1.46 in assay [1], -5.15 (inactive) in assay [2], 0.03 (inactive) in assay [3] and 0.356 (inactive) in assay [4].

In the case of `CO[C@H]1O[C@H](CO)[C@@H](OC(=O)Nc2ccccc2)[C@H](OC(=O)Nc2ccccc2-c2ccccc2)[C@@H]1OC(=O)Nc1ccccc1-c1ccccc1`, the z-score in assay [1] was -2.3; in assay [2], -1.96 (inactive); in assay [3] it was -0.515 (inactive); in assay [4] it was -0.367 (inactive).

For `COc1ccc([Si](C)(C)[C@@H]2[C@@H](CC(=O)N3CCC[C@H]3CO)O[C@]3(C(=O)N(Cc4ccc(I)cc4)c4ccccc43)[C@H]2C)cc1`, the z-score in assay [1] was -2.17; in assay [2], -2.86 (inactive); in assay [3], -0.703 (inactive); in assay [4] it was -0.413 (inactive).

`COc1ccc(C(=O)Nc2cccc(CN3C(=O)[C@@]4(O[C@@H](CCO)[C@H]([Si](C)(C)c5ccc(OC)cc5)[C@H]4C)c4ccccc43)c2)cc1`: the z-score in assay [1] is -2.7; in assay [2], -2.09 (inactive); in assay [3], -1.08 (inactive); in assay [4], -0.215 (inactive).

On to `[N-]=[N+]=NCc1ccccc1C[C@@]1(C(=O)O)N=C(c2ccc(OCCCO)cc2)O[C@@H]1c1ccccc1`, for which the z-score in assay [1] was -0.455; in assay [2], -5.05 (inactive); in assay [3], 0.0912 (inactive); in assay [4], 0.429 (inactive).

Turning to `O=C1O[C@H](c2ccccc2)[C@H](c2ccccc2)N2[C@H]1[C@@H](C(=O)Nc1nc3ccccc3s1)[C@]1(C(=O)Nc3ccc(C#CCCO)cc31)[C@H]2c1ccccc1OCCO`, the z-score was -2.23 in assay [1], 2.73 (inactive) in assay [2], 0.288 (inactive) in assay [3] and 0.492 (inactive) in assay [4].

For `CCCCC(=C=CC[C@@H](O)c1ccc(OCCO)cc1)C[C@@H](O)c1cc(Cl)cc(Cl)c1O`, the z-score was -2.87 in assay [1], -3.4 (inactive) in assay [2], -0.806 (inactive) in assay [3] and -0.578 (inactive) in assay [4].

For the molecule `C=CC[C@@H](OC(=O)Nc1ccc(SC)cc1)c1ccc(OCCO)cc1`, the z-score in assay [1] is 0.246; in assay [2], -5.9 (inactive); in assay [3], -0.0622 (inactive); in assay [4] it was 0.593 (inactive).

Consider `CC(C)CCC[C@@H](C)[C@H]1CC[C@@]2(C)C3=C(CC[C@]12C)[C@@]1(C)CC[C@H](OC(=O)CCl)C(C)(C)C1CC3` (stereo partly drawn), for which the z-score is -0.0992 in assay [1], -0.128 (inactive) in assay [2], -0.199 (inactive) in assay [3] and -0.281 (inactive) in assay [4].

In the case of `C=C(COC)C(=O)CC[C@H](OC(=O)c1cccnc1)c1cccc(OCCO)c1`, the z-score in assay [1] is -1.66; in assay [2], -3.09 (inactive); in assay [3] it was -0.458 (inactive); in assay [4], -0.203 (inactive).

Take `CO[C@H]1O[C@H](CO)[C@@H](OC(=O)Nc2ccccc2)[C@H](OC(=O)Nc2ccc3c(c2)OCO3)[C@H]1OC(=O)Nc1ccc2c(c1)OCO2`: the z-score is -2.2 in assay [1], -7.83 (inactive) in assay [2], -0.935 (inactive) in assay [3] and -0.967 (inactive) in assay [4].

In the case of `C=CCNC(=O)[C@@H]1[C@H]2C(=O)O[C@H](c3ccccc3)[C@H](c3ccccc3)N2[C@H](c2ccc(O)cc2)[C@@]12C(=O)N(C(=O)OCCOC)c1ccc(C#Cc3ccc(OC)cc3)cc12`, the z-score in assay [1] is -1.08; in assay [2], -0.182 (inactive); in assay [3] it was 0.148 (inactive); in assay [4] it was 0.446 (inactive).

Take `[N-]=[N+]=NCc1ccccc1C[C@@]1(C(=O)NCc2ccccc2)N=C(c2ccc(OCCCO)cc2)O[C@@H]1c1ccccc1`: the z-score in assay [1] is -2.15; in assay [2], 0.77 (inactive); in assay [3], -1.01 (inactive); in assay [4] it was -1.39 (inactive).

Turning to `CCCCCN1CC=CC23O[C@@H]4/C=C\CCC(C)OC(=O)C4[C@H]2C(=O)N(CCO)[C@@H]3C1=O` (stereo partly drawn), the z-score in assay [1] is -1.41; in assay [2], -3.89 (inactive); in assay [3], -0.174 (inactive); in assay [4], 0.125 (inactive).
